Our source for the inhibition values is PubChem BioAssay AID485317 (Broad Institute, 2010).

The term inhibition denotes the change of the read-out against control, counted positive when it falls.

Among all 290,000 compounds or so, about 11,000 (3.8%) were called active.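 The calls were made as follows: active = mean replicate inhibition above about 79%, with every replicate also reaching it (limit read from the data); inconclusive = only one of the two criteria met; inactive = mean below limit and not every replicate reaching it.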 What follows is part of a selection rich in actives, with near analogues and random picks from the rest.

This test deals with FAD-linked sulfhydryl oxidase ALR (Homo sapiens) (UniProt P55789). In words: ALR-catalysed DTT oxidation blockers – biochemical, H2O2 detection, HRP-luminol luminescence, single point, primary screen (AID 485317). The note with it: purified ALR, stronger effect = higher value, concentration not given here.
Sequence of FAD-linked sulfhydryl oxidase ALR (Homo sapiens) (P55789 whole entry, looked up): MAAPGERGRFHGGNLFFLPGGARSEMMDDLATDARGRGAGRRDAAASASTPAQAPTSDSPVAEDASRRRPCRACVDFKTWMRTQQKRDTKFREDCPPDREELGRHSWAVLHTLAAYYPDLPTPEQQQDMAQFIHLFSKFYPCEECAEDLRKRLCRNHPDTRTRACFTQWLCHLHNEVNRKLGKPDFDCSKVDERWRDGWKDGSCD
Regarding `COc1ccc(C(=O)OCC(=O)NCCCc2ccccc2)cc1OC`, the inhibition was 1.14% (inactive).

On to `Cc1nnc(SCC(=O)N2CCOCC2)[nH]c1=O`, for which the inhibition is 3.8% (inactive). As for `O=C(OCCN1C(=O)c2ccccc2C1=O)[C@@H]1CC(O)CN1S(=O)(=O)c1ccccc1[N+](=O)[O-]` (stereo partly drawn), the inhibition was -2.79% (inactive). On to `COc1ccc(C)cc1NC(=O)Nc1ccccc1SC`, for which the inhibition is -2.74% (inactive). To `COc1cc(C(=S)NC2CCCCC2)ccc1O` belongs 98.5% (active). As for `CCN(C[C@H]1N[C@@](CC)(C(=O)OC)[C@H]2C(=O)N(Cc3ccccc3)C(=O)[C@@H]12)S(=O)(=O)c1ccc(C(F)(F)F)cc1`, the inhibition was 17.3% (inactive). Regarding `COc1ccc(/C=C/C(=O)Nc2cccnc2)cc1OC`, the inhibition is -0.926% (inactive). To `O=C(CSc1ccccn1)N1CCN(S(=O)(=O)c2ccc(Cl)cc2)CC1` belongs -0.731% (inactive); to `COc1cccc(/C=C/C(=O)OCC(=O)N2CCN(c3ccccc3)CC2)c1`, 27.8% (inactive). Next, `O=C(NCC1CC1)c1onc(CSc2ccccc2)c1C(=O)NCC1CC1`: -11.1% (inactive).

As for `CCCC(=O)N(CCc1ccccc1)Cc1nc2ccccc2c(=O)[nH]1`, the inhibition is -7.51% (inactive). To `C=CCn1c(SCC(=O)NCCCO)nc2sc3c(c2c1=O)CCC3` belongs -4.11% (inactive). To `O=C(OCC1OC(Oc2ccc(O)cc2)C(O)C(O)C1O)c1ccccc1` (stereo not drawn) belongs 23.2% (inactive); to `COc1ccc(NCc2nnc(SCc3ccccc3)n2-c2ccc(OC)cc2)cc1`, 91.9% (active); to `C=CCOc1ccc(/C=N/NC(=O)C(C)Sc2ccccn2)cc1OCC` (stereo not drawn), -4.04% (inactive).

With `CCOC(=O)[C@@H]1[C@H]2COc3ccc(Br)cc3[C@H]2N2C(=O)N(c3ccc(C)cc3)C(=O)[C@@]12C`, the inhibition is -4.73% (inactive). For the compound `O=C(CCN1C(=O)C2CCCCC2C1=O)Nc1ccc(OC(F)F)cc1` (stereo not drawn), the inhibition is -7.6% (inactive). Next, `O=C(c1ccco1)N1CCN=C1SCc1cccc(Cl)c1`: 96.8% (active). Take `Cc1cc(NC(=O)CSCC(=O)NC(C)c2ccccc2)no1` (stereo not drawn): the inhibition was -11.9% (inactive).

As for `O=c1cc(O)nc(SCc2ccccc2Cl)[nH]1`, the inhibition was 100% (active). To `Cc1cccc(NC(=S)N2CCC(c3nc4ccccc4s3)CC2)c1` belongs -3.53% (inactive); to `CC(C)n1c(=S)[nH]c2cc(C(F)(F)F)ccc21`, 25.9% (inactive). With `O=C(Nc1ccc(NC(=O)c2ccc3c(c2)OCO3)cc1)c1cccc(Cl)c1`, the inhibition is 4% (inactive). On to `Cc1cccc(NC(=O)c2sc(-c3ccccc3)nc2-c2ccc([N+](=O)[O-])cc2)c1`, for which the inhibition is -3.26% (inactive). In the case of `Nc1c(-c2ccccc2)nnn1Cc1ccccc1`, the inhibition was -6.35% (inactive). Next, `COc1ccc(NC(=O)CN2C(=O)CSC2=O)cc1`: 21.6% (inactive). To `COc1ccc2[nH]c(C(=O)N3CCN(C)CC3)c(C)c2c1` belongs -19.3% (inactive); to `O=C(Oc1ccc(-c2nnco2)cc1)c1ccc(F)c(S(=O)(=O)N2CCOCC2)c1`, -0.68% (inactive); to `NNC(=O)COc1ccc(C2SCCS2)cc1`, 89.6% (active). Turning to `C=CCc1cc(S(=O)(=O)c2ccc(O)c(CC=C)c2)ccc1O`, the inhibition was 87.7% (active). Next, `COc1ccc2oc(C(=O)OCC(=O)N(CC(C)C)c3c(N)n(Cc4ccccc4)c(=O)[nH]c3=O)c(C)c2c1`: 7.4% (inactive); `O=C1c2ccccc2C(=O)N1CCC#Cc1ccc2cc(C3(O)CCCCC3)oc(=O)c2c1`: -19.8% (inactive); `CCOC(=O)c1sc2nc(C)[nH]c(=O)c2c1C`: -7.28% (inactive). To `CC1CCCCC12NC(=O)N(CC(=O)OCC(=O)NCc1ccc(F)cc1)C2=O` (stereo not drawn) belongs -8.04% (inactive); to `Cc1c(C)c(C)c(S(=O)(=O)NCCc2ccccn2)c(C)c1C`, 3.53% (inactive); to `Cc1cc(NC(=O)OC(C)C)ccc1-c1ccc(NC(=O)OC(C)C)cc1C`, 91.5% (active). In the case of `COc1cc(/C=C(\C#N)c2nc3c(s2)CC(C)CC3)ccc1O` (stereo not drawn), the inhibition was 70% (inactive).

In the case of `CN(C(=O)CSc1cccc[n+]1[O-])C1CCCCC1`, the inhibition is -8.28% (inactive).

Take `Cc1cc(C(=O)CC#N)c(C)n1CC(F)(F)F`: the inhibition was 94.8% (active). To `O=C(COC(=O)CSc1ccccc1)Nc1ccc(F)cc1F` belongs 0.233% (inactive); to `COc1cc(C(=O)NC2CCN(C)CC2)ccc1Nc1ncc2c(n1)N(C1CCC(O)CC1)CCC(=O)N2C` (stereo not drawn), -1.63% (inactive); to `COC(=O)c1ccc2c(=O)n(CCN3CCOCC3)c(SCC(=O)Nc3cccc(OC)c3)nc2c1`, 99.1% (active). Next, `COc1ccc(C(=O)Nc2cccc(NC(=O)c3ccc(OC)cc3OC)n2)c(OC)c1`: -5.93% (inactive). Take `Cc1cc(NC(=O)CSc2nc3ccccc3n2CC(C)C)no1`: the inhibition is -5.8% (inactive). To `Clc1ccc2nc(CSc3ccccc3)cn2c1` belongs 98.9% (active); to `CCCCc1ccc(NS(=O)(=O)c2cccc(C(=O)N3CCCN(C)CC3)c2)cc1`, -4.55% (inactive). To `CC(C)(C)NCc1cc(Br)ccc1OC1CCCC1` belongs -4.37% (inactive); to `COc1ccc(S(=O)(=O)NCCCc2ccccc2)cc1`, -2.65% (inactive); to `CC(=O)Nc1ccc(NC(=O)CCN2C(=O)C3CC=CCC3C2=O)cc1` (stereo not drawn), -1.74% (inactive). To `Cc1cc2c(cc1C)NC(c1ccccn1)C1=C(CC(C)(C)CC1=O)N2` (stereo not drawn) belongs 99.2% (active); to `COc1cc(/C=C/C(=O)Nc2ccc(OC)c(S(=O)(=O)N3CCOCC3)c2)ccc1OCC#N`, -4.4% (inactive). Regarding `O=[N+]([O-])c1ccccc1Nc1ccc(O)cc1`, the inhibition was 99.6% (active). Next, `COc1ccc(Cc2nnc(SCC(=O)N(c3ccccc3)C(C)C)n(N)c2=O)cc1`: -4.76% (inactive); `CCOC(=O)N1CCN(CC(=O)Nc2cc(C)nn2-c2nc3ccccc3s2)CC1`: 7.49% (inactive); `O=C1C=C(c2cccc(Cl)c2)C[C@@H](c2ccc(F)cc2)C1`: -8.67% (inactive). Turning to `CC(=O)Nc1ccc(NC(=O)C(NS(=O)(=O)c2ccc3c(c2)OCCO3)C(C)C)cc1` (stereo not drawn), the inhibition is 1.95% (inactive). Consider `COc1ccccc1NC(=O)CSc1nnc(Cn2nnc(-c3ccccc3)n2)n1-c1ccccc1`, for which the inhibition is -1.41% (inactive). Next, `COc1ccc(NC(=O)CCC(=O)N2CCN(S(=O)(=O)c3ccc(C)cc3)CC2)c(OC)c1`: -6.29% (inactive).
